Some test systems named below: NLK; PAK1; PAK2; PAK3; PAK4; PAK6; PAK7; PDGFRA; PDGFRB; PDPK1; PFTAIRE2; PHKG1; PHKG2; PIK3C2B.
What all share (conditions): concentration: 1 μM, replicates: in singlicate; n = 1
Another assay relates to T1, NIM1.
T1 construct: gene MGC42105

Another assay concerns T2, OSR1.
T2 construct: gene OXSR1

A further assay concerns T3, PCTK1.
T3 construct: gene CDK16

The next assay concerns T4, PCTK2.
T4 construct: gene CDK17

For another assay, the system named is T5, PCTK3.
T5 construct: gene CDK18

Another assay has as its system T6, PFTK1.
T6 construct: gene CDK14

The source of these data is PMC5540273 (PLoS ONE, 2017).

Each structure is given as a SMILES string.
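Also: KINOMEscan kinase panel screen.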

With `Cc1cc(-c2ccnc(Nc3cccc(C#N)c3)n2)cc(C)c1O` [GSK1440913], the “%Inh” value in the assay with NIM1 turned out to be 12%; in the assay with NLK it was 16%; with OSR1, 13%; in the assay with PAK1 it was 34%; in the assay on PAK2, 28%; in the assay with PAK3, 0%. Moreover, the “%Inh” value with PAK4 amounted to 0%; in the assay on PAK6 it was 0%; with PAK7, 0%; in the assay on PCTK1, 16%; in the assay with PCTK2, 55%; in the assay with PCTK3, 43%. The “%Inh” value with PDGFRA worked out at 4%; in the assay on PDGFRB it was 60%; in the assay with PDPK1, 0%; in the assay with PFTAIRE2 it was 24%; in the assay with PFTK1, 18%; with PHKG1, 27%. For the same compound, the figures for the “%Inh” value in the assay on PHKG2 and in the assay with PIK3C2B were 15% and 0%, respectively.
As for `O=C(Nc1c(F)cccc1F)c1cc(C(=O)c2ccccc2F)c[nH]1` [GSK1326180], the “%Inh” value is reported as 0% in the assay on NIM1; 0% in the assay on NLK; 34% in the assay on OSR1; 0% in the assay on PAK1; 0% in the assay with PAK2; 0% with PAK3. The “%Inh” value in the assay on PAK4, in the assay on PAK6, with PAK7, with PCTK1, with PCTK2 and in the assay on PCTK3 was 0% throughout. Further, the “%Inh” value in the assay with PDGFRA is on record as 0%; with PDGFRB, 14%; with PDPK1, 0%; in the assay on PFTAIRE2 it was 10%; in the assay with PFTK1 it was 20%; with PHKG1, 0%. Moreover, the “%Inh” value with PHKG2 and in the assay on PIK3C2B was 0% each time.
As to `CS(=O)(=O)c1cccc(CNc2nc(Nc3ccc4c(c3)CCC(=O)N4)ncc2C(F)(F)F)c1`, the “%Inh” value in the assay with NIM1 is on record as 5%; with NLK, 0%; in the assay on OSR1 it was 0%; in the assay on PAK1, 0%; in the assay with PAK2 it was 0%; in the assay on PAK3 it was 0%. Moreover, the “%Inh” value in the assay on PAK4 came out at 0%; with PAK6 it was 0%; with PAK7, 0%; with PCTK1 it was 0%; in the assay on PCTK2 it was 0%; with PCTK3, 4%. Further, the “%Inh” value in the assay with PDGFRA stood at 15%; in the assay on PDGFRB, 62%; in the assay on PDPK1, 32%; in the assay with PFTAIRE2, 14%; with PFTK1, 10%; in the assay on PHKG1 it was 0%. Also, the results for the “%Inh” value with PHKG2 and in the assay with PIK3C2B were 3% and 0%, respectively.
